D2 PAM-1: Beta-Arrestin HTS for Positive Allosteric Modulators of the Human D2 Dopamine Receptor: Potentiators. 360,000 compounds, 0.23% hits. AID 624464, 2012. DiscoveRx D2 beta-arrestin cells, luminescence, 90 min; 100% = 57 uM dopamine signal. D(2) dopamine receptor (Homo sapiens), P14416. potentiation, % (no concentration beside the values); in the data active = potentiation above about 50%; inconclusive = mostly about 30% to 49%
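D2 cells co-treated with compound plus 50 nM dopamine (EC20) for 90 min at 37 deg C to detect potentiation. Beta-arrestin recruitment was read as enzyme-fragment luminescence after 1 h at ambient temperature. Full response was set by 57 uM dopamine.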
D2 antag: HTS Assay for Allosteric Antagonists of the Human D2 Dopamine Receptor: Primary Screen for Antagonists; HEK293 TREx D2 cells, calcium flux, dopamine EC80; inhibition, % at 10 µM; 340,000 compounds, 2% hits; AID 485344, 2010; in the data active = inhibition above about 30%; inactive = below that, where a call was filed
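Calcium flux kinetic readout in an inducible HEK293 TREx D2 line plated overnight at 30 C. After 180 s compound exposure, an EC80 dopamine challenge follows with another 180 s kinetic read to detect antagonism.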
D2 ag-1: HTS Assay for Allosteric Agonists of the Human D2 Dopamine Receptor: Primary Screen for Agonists; D(2) dopamine receptor (Homo sapiens), P14416; HEK293 T-REx D2 cells, calcium flux agonist mode; activation, % at 2 µM; 340,000 compounds, 0.53% hits;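 active = activation over 3 SD above normal in the single-dose calcium agonist read, cut at about 30% in these data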
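In this primary screen, compounds producing a positive calcium signal within 180 s of addition to tetracycline-induced, force-coupled HEK293 Trex D2 cells are flagged; cells are dye-loaded with a no-wash calcium kit beforehand.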
D2 ag-2: Beta-Arrestin HTS for Positive Allosteric Modulators of the Human D2 Dopamine Receptor: Agonists | DiscoveRx PathHunter D2 beta-arrestin, luminescence, 90 min; 100% = 57 uM dopamine signal | activation, % (no concentration beside the values) | D(2) dopamine receptor (Homo sapiens), P14416 | AID 624465, 2012 | 360,000 compounds, 0.084% hits; in the data active = activation above about 40%; inconclusive = between about 15% and that limit
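DiscoveRx PathHunter D2 beta-arrestin cells (2,100/well) attached overnight, then compound-stimulated 90 min at 37 C in HBSS/10 mM HEPES/0.1% Tween-20 buffer; beta-galactosidase complementation read by luminescence after 1 h at ambient temperature. Dopamine 57 uM final (EC100) as control.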
D2 PAM-2: HTS Assay for Positive Allosteric Modulators of the Human D2 Dopamine Receptor: Primary Screen for Potentiators; HEK293 T-REx D2, calcium flux, EC20 dopamine potentiation; potentiation, % at 10 µM; 340,000 compounds, 0.34% hits; AID 485347, 2010;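 active = potentiation over 3 SD above the plate norm, cut at about 30% in these data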
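Potentiation of an EC20 dopamine calcium response measured kinetically over 180 s, after a preceding 180 s compound-only read flagging agonists. Cells: inducible Hek293 Trex D2 line, 4000/well, cultured overnight at 30 C before dye loading.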
B2AR arrestin: qHTS assay of beta-arrestin-biased ligands of beta2-adrenergic receptor. Beta-2 adrenergic receptor (Homo sapiens), P07550. beta-arrestin recruitment to beta2AR, cell-based reporter. Potency, µM (titrated, usually from 46.1 µM), usual class: activators. 330,000 compounds, 0.02% hits. AID 492947, 2010; also: nearly all actives have a fitted effect of over 65% in size
D3 arrestin ag: qHTS of D3 Dopamine Receptor Agonist: D3 Dopamine Receptor B-arrestin Agonist Confirmatory Assay; 2,300 compounds, 4% hits; Potency, µM (titrated, usually from 76.9 µM), most hits filed as activators; AID 720506, 2013; DiscoveRx D3 beta-arrestin cells, luminescence, 90 min; shares compounds with D2 ag-1; also: nearly all actives have a fitted effect of over 70% in size
Target sequence (P35462 whole entry, looked up): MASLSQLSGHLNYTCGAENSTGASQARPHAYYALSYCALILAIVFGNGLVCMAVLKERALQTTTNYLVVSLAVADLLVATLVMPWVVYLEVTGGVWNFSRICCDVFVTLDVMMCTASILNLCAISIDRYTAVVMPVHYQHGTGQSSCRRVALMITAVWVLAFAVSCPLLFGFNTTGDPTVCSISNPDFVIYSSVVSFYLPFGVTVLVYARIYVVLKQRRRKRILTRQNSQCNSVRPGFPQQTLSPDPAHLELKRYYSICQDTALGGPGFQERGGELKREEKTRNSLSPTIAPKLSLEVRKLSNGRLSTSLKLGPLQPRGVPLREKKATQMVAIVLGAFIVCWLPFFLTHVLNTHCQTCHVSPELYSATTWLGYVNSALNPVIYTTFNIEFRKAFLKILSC
D2 ag-3: qHTS of D3 Dopamine Receptor Agonist: D2 Dopamine Receptor B-arrestin Agonist Counterscreen; AID 720507, 2013; shares compounds with D2 ag-1; 2,300 compounds, 5.9% hits; DiscoveRx PathHunter D2 beta-arrestin, luminescence, 90 min; response scale: percent relative to full dopamine signal; Potency, µM (highest dose often 76.9 µM), actives largely listed as activators; also: nearly all actives have a fitted effect of over 70% in size
Hits are given with their value; . = inactive; ? = inconclusive; / = no result shown. In the library only some 2.4% were active in any assay of this set; here they are far more common. Unless noted, calls follow the shape of the dose curve; as a rule, active = well fitted activation curve with a large enough effect; inconclusive = small, poorly fitted or top-dose-only effect; inactive = flat fitted curve, though single readings scatter.

SMILES | D2 PAM-1 | D2 antag | D2 ag-1 | D2 ag-2 | D2 PAM-2 | B2AR arrestin | D3 arrestin ag | D2 ag-3
NNC(N)=O | . | 30.5 | . | . | . | . | . | .
CC(=O)c1cccc(OCC(O)CN2CC=C(c3ccccc3)CC2)c1 (configuration not stated) | 51.3 | 80.5 | 79.4 | 42.0 | . | . | ? | ?
NCCCN1CCN(c2ccccc2)CC1 | . | 95.3 | . | ? | . | . | . | .
CC(=O)N1CCC(N2CCCC(C(=O)c3cccc(Cl)c3)C2)CC1 (configuration not stated) | 55.4 | 77.8 | 84.4 | 57.7 | . | . | ? | ?
CC1([N+](=O)[O-])COP(=O)(NC2CCCC2)OC1 (configuration not stated) | . | / | / | . | / | / | / | /
NC1CCc2cc(O)c(O)cc2C1 (configuration not stated) | 103.1 | 100.7 | 90.6 | 100.0 | . | . | 0.0224µM | 0.0141µM
CCN(CC)S(=O)(=O)c1cc(NC(=O)C(C)N2CC=C(c3ccccc3)CC2)ccc1C (configuration not stated) | . | . | 44.3 | ? | . | . | . | ?
CN1C(=O)/C(=C\c2ccc(N3CCCCC3)o2)C(=O)NC1=S | . | . | 33.4 | . | . | . | . | .
NC(C(=O)O)c1cc(=O)[nH]o1 (configuration not stated) | . | . | . | . | . | . | / | /
C1CCC2S[C@H]3CCCCC3NC2C1 (some centres not stated) | . | . | . | . | . | . | / | /
COC(=O)C1=C(c2cccc(OC)c2OC)C[C@@H]2CC[C@H]1N2C(=O)NCc1cccc2ccccc12 | . | / | / | . | / | / | / | /
O=C1NC(=S)N(c2ccc(Cl)cc2)C(=O)/C1=C/N1CCN(C(=O)c2ccco2)CC1 | . | . | . | . | . | . | . | .
O=[N+]([O-])c1ccccc1CN1CC=C(c2ccc(F)cc2)CC1 | . | . | . | . | . | . | / | /
COC(=O)C1=C(c2c(C)noc2C)C[C@@H]2CC[C@H]1N2C(=O)NC(C)C | . | 41.8 | . | . | . | . | . | .
Cc1ccc(N2C(=O)NC(=O)/C(=C\C=C\c3ccco3)C2=O)cc1 | . | / | / | . | . | . | / | /
Cc1cccc(N2C(=O)NC(=O)/C(=C\C=C\c3ccco3)C2=O)c1 | . | . | . | . | . | . | . | .
CCC(=NCc1ccco1)c1c(O)n(-c2ccccc2C)c(=O)[nH]c1=O | . | . | . | . | . | . | . | .
Oc1cc2c(cc1CN1CCN(c3ccccc3F)CC1)OCO2 | . | 76.4 | 66.2 | . | . | . | . | .
CN1CC2CN(Cc3ccccc3)S(=O)(=O)C2C1 (configuration not stated) | . | / | / | . | / | / | / | /
COc1ccccc1N1CCN(Cc2cc(C)c(C)cc2O)CC1 | . | / | / | . | / | . | / | /
COc1ccc2c(c1O)-c1c(OC)c(OC)cc3c1[C@H](C2)N(C)CC3 | . | . | . | . | . | . | / | /
Cc1ccc(OCC(=O)N2CCN(Cc3ccc(F)cc3)CC2)cc1 | / | / | . | / | . | / | / | /
CN1/C(=C\C=Nc2ccccc2)C(C)(C)c2ccccc21 | . | . | . | . | . | . | / | /
CCCN1CCO[C@@H]2c3cc(O)ccc3OC[C@H]21 | 97.4 | 72.2 | 68.2 | 83.5 | . | . | 0.0447µM | 0.0708µM
CCOC(=O)c1ccc(NC(=O)c2cccn(Cc3ccccc3F)c2=O)cc1 | / | / | . | / | . | / | / | /
COC(=O)C1=C(c2ccc(-c3ccccc3)c(F)c2)C[C@@H]2CC[C@H]1N2C(=O)N1CCCCC1 | . | . | . | . | . | . | . | .
